Experimental data: PubChem BioAssay AID588 (National Center for Advancing Translational Sciences (NCATS), 2007)
The whole screen tested about 59,000 compounds, of which about 25 (0.04%) were called active. How the calls were made is not given here. The sample as a whole holds a higher share of actives than the screen did.

test: qHTS Assay for Spectroscopic Profiling in Resorufin Spectral Region; conditions: Compound fluorescence, resorufin region 547/598 nm, buffer
Source text: NIH Molecular Libraries Screening Centers Network [MLSCN] NIH Chemical Genomics Center [NCGC] […] Occasionally, the artifactual effect may originate from the compound#s own spectral or other biophysical properties which generally tend to track its assay concentration. Pre-screening/profiling the library with respect to the compounds# spectral properties should help one exclude false positives early on. While the most informative fluorescent profiling data set is obtained by performing a full excitation and emission scan of each well by using a monochromator-based plate reader, such an approach is practical only on a very limited scale as scanning each well requires long time. An alternative approach, applied here, is to perform plate reader scans using selected excitation and emission wavelength pairs to generate a multidimensional relational database that correlates compound concentration and the respective relative fluorescence intensity at a given wavelength set. A standard curve of resorufin present on each plate as six-point concentration series, was used to compute a normalized fluorescence response, termed dye-equivalent concentration, for each compound at each concentration.
NCGC Assay Protocol Summary: Buffer: 100 mM Tris buffer, pH 8.0 Dye standard plate: The wells in columns 1 through 4 of a Kalypsys polypropylene 1536-well compound plate were filled with standard solutions of fluorophore corresponding to the spectral region of interest. Solutions of resorufin were placed in the following wells: M1, N1: 3 mM, M2, N2: 300 uM, M3, N3: 30 uM, M4, N4: zero (DMSO), O1, P1: 3 uM, O2, P2: […], O3, P3: 300 nM, O4, P4: zero (DMSO). Assay Steps: Six uL of buffer were dispensed to 1536-well Greiner black plates. Compounds and dye standards (23 nL) were transferred via Kalypsys PinTool. The plates were incubated for 15 min at room temperature, and then read on ViewLux (Perkin-Elmer) High-throughput CCD imager using 547 nm and 598 nm excitation and emission filter set. Keywords: NIH Roadmap, MLSCN, MLI, MLSMR, qHTS, NCGC, Resorufin, Fluorescent Profiling.

Max dye-equivalent concentration, inactive:
Cc1cccc(NC(=O)CSc2nc3c(c(=O)[nH]2)CCC3)c1C
O=C(Nc1cnn(Cc2ccc(Cl)cc2)c1)C1CCCC1
COc1cccc(Cn2c(=O)c(-c3cc(F)cc(F)c3)nc3cnc(OC)nc32)c1
C=CCn1c(COc2ccccc2C)nnc1SCC(=O)O
CCOC(=O)CSc1nc2c(sc(=S)n2CCc2ccccc2)c(=O)n1Cc1ccco1
CCOc1ccc(N(CC(=O)NCc2ccc(OC)cc2)S(=O)(=O)c2c(C)noc2C)cc1
N#CC1=C(N)Oc2n[nH]c(CSc3ccccc3)c2C12C(=O)Nc1ccccc12 (centres undefined)
O=S(=O)(NCc1ccccn1)c1ccc(Br)s1
COc1cccc2c(C)c(C(=O)O)[nH]c12
Cn1cccc1C(=O)N1CCC[C@@]2(CCN(Cc3nccs3)C2)C1
COc1ccc2c(CC(=O)Nc3nnc(C4CC4)s3)coc2c1
CCC(=O)NC(=Nc1nc2ccccc2s1)NC(=O)CC
CCOc1ccccc1-n1c(SCC(=O)NCc2ccco2)nnc1-c1ccncc1
O=C(NC1CCCCC1)c1ccc2c(=O)n(CC3CCCO3)c(=O)[nH]c2c1 (centres undefined)
COC(=O)c1ccc(NC(=O)CSc2nnc(CNc3ccc(OC)cc3)n2C)cc1
CC(c1nnc(SCC(=O)Nc2sccc2C#N)n1-c1ccc(Cl)cc1)N(C)C (centres undefined)
O=C1CSC(=O)N1CCOCCN1C(=O)CSC1=O
Cc1cc(N2C(=O)c3ccc(C(=O)NCc4ccccc4)cc3C2=O)no1
COc1ccccc1-c1nc(NCCNC(C)=O)c2ccccc2n1
COc1cc(-c2noc(C3CCCN(S(=O)(=O)c4cccc(Cl)c4)C3)n2)cc(OC)c1OC (centres undefined)
O=C(NCc1ccco1)c1cc2sccc2n1Cc1ccc(F)cc1
Cc1cc(=O)n2nc(N3CCCC(C(=O)NCCC4=CCCCC4)C3)sc2n1 (centres undefined)
Cc1nc(NC(CC(C)C)C(=O)O)c2nc(C)oc2n1 (centres undefined)
C[C@H](CCC(=O)NCC(=O)O)[C@H]1CC[C@H]2[C@H]3[C@@H](C[C@@H](O)[C@]12C)[C@]1(C)CC[C@H](O)C[C@@H]1C[C@@H]3O
COc1ccc(-n2c(SCC(=O)NCc3cccs3)nnc2-c2ccoc2C)cc1
Cc1nn2c3cc(N4CCOCC4)ccc3nc2c2ccccc12
COCCNc1ncnc2ccc(-c3ccccc3CN(C)C)cc12
COc1cc2[nH]c(=O)n(CCC(=O)NC3CCN(Cc4ccccc4)CC3)c(=O)c2cc1OC
Cc1cnc(CNc2cc(-c3c(C)noc3C)ncn2)cn1
Cc1nc2ccccc2cc1O
CCOC(=O)Nc1ccc2c(c1)N(C(=O)CN1CCN3CCCC3C1)c1ccccc1CC2 (centres undefined)
C=CCC(NCCCO)c1cccc(OC)c1OC (centres undefined)
CC(=O)OCc1cc(=O)n(C)c(=O)n1C
Cc1cccc(-n2c(N)cc(=O)nc2SC(C)C(=O)NC2CCCCC2)c1 (centres undefined)
CCN(CC)P(=O)(C(NC(=O)OC)C(F)(F)C(F)(F)C(F)(F)C(F)F)N(CC)CC (centres undefined)
O=C(O)C1CC=C(Cl)CC1C(=O)NCc1ccccc1 (centres undefined)
CCOCC(=O)Nc1cc(OC)c(Cl)cc1OC
CCOc1ccc(NC(=O)CCS(=O)(=O)c2cccc3nsnc23)cc1
CC(=O)OC(C(=O)NCCc1ccccc1)c1cccnc1 (centres undefined)
CC(C)C(c1nnnn1C1CCCC1)N1CCN(c2ccccc2F)CC1 (centres undefined)
CC1(CCC(=O)OC2CCCCC2)OCCO1
Cc1cc(C)cc(OCc2nnc(SCC(=O)OC3CCCCC3)o2)c1
Cc1nc2cnc(Nc3ccccc3)nc2n(C[C@H]2CCCO2)c1=O
CCOC(=O)N1CCN(C(=O)Cc2ccc(-n3c(=S)[nH]c4ccccc4c3=O)cc2)CC1
CCN(Cc1ccncc1)C(=O)[C@@H](CO)c1ccccc1
CC(CCO)Nc1nc2c([nH]1)c(=O)n(C)c(=O)n2C (centres undefined)
O=c1cc(-c2ccccc2)nc(N2CCCCC2)[nH]1
COc1ccc(CC(NC(C)=O)C(=O)NC2CCN(C(=O)Nc3ccc(C#N)cc3)CC2)cc1OC (centres undefined)
CCCOc1ccccc1-c1nc(SCCC(=O)O)n[nH]1
Cn1c(SCc2c(F)cccc2Cl)nnc1-c1cnccn1
CCCCn1c(SCc2ncc(-c3ccccc3)o2)nc2cc(S(N)(=O)=O)ccc21
CCC(C)Sc1nc2c(c(=O)[nH]c(=O)n2C)n1CC(O)COc1cccc2ccccc12 (centres undefined)
O=C(COc1ccc2c3c(c(=O)oc2c1)CCC3)NC1CCCCC1
CC(C)(C)NC(=O)Cn1nnc(-c2ccccc2Cl)n1
Cc1ccc(C(=O)CS(C)(=O)=O)cc1
COc1cc2[nH]c(=S)n(CCN3CCCCC3C)c(=O)c2cc1OC (centres undefined)
CCc1c(C)nc2ncnn2c1N1CCC(C(=O)NCc2ccc3c(c2)OCO3)CC1
COc1ccc(Cc2nnnn2CC(=O)O)cc1
CCOC(=O)N1CCN(C(=O)CSc2nnc(-c3c[nH]c4ccccc34)n2CCOC)CC1
O=C(c1ccco1)N1CCC[C@@]2(CCN(Cc3nccs3)C2)C1
O=C(CCCN1C(=O)CCC1=O)Nc1ccc(Cl)c(C(F)(F)F)c1
CCC(C)(C)n1nnnc1C(c1ccccc1OC)N1CCSCC1 (centres undefined)
CN(C(=O)CSc1nnnn1-c1ccccc1)C1CCCCC1
O=c1[nH]nc(CSCc2ccccc2Cl)[nH]1
O=C(CCCn1c(=O)oc2ccccc21)Nc1cccnc1
CCOc1cc(C2C(C(=O)OC)=CN(C3CCCC3)C=C2C(=O)OC)cc(Br)c1O
NS(=O)(=O)c1cc(Cl)c(Cl)c(S(N)(=O)=O)c1
CCOc1ccccc1/C=c1\sc2nc(-c3ccco3)nn2c1=O
Cc1c(-c2nn(C)c(=O)c3ccccc23)oc2ccc(F)cc2c1=O
COc1ncc2nc(-c3ccc(Cl)cc3)c(=O)n(C)c2n1
Fc1ccccc1CCNc1nnnn1-c1ccccc1
CC(=O)N1CCC(C(=O)Nc2nc(-c3ccccc3)ns2)CC1
COc1cc(C(=O)Nc2oc(-c3ccccc3)c(-c3ccccc3)c2C#N)cc(OC)c1OC
COc1ccc(CCn2c(NCCCN3CCOCC3)nc3c2c(=O)[nH]c(=O)n3C)cc1
O=C(NCCCN1CCOCC1)c1cc(-c2ccc(Cl)cc2)on1
Cc1ccnc(SCCn2c(Br)nc3c2c(=O)[nH]c(=O)n3C)n1
Cc1cc(C(F)(F)F)c(C#N)c(SCC(=O)NC2CC2)n1
Cc1ccc(C(C)C)c(OCc2nnc(SCC(=O)Nc3nccs3)n2C)c1
COc1ccccc1N1CC(O)=C(c2nc3ccccc3s2)C1=N
Cc1noc(NS(=O)(=O)c2ccc(N3CC(O)=C(c4ccccc4)C3=N)cc2)c1C
CC(=O)Nc1ccc(S(=O)(=O)Nc2ccc(N3CCOCC3)c(F)c2)cc1
Cc1ccc(S(=O)(=O)N2CCOCC2)cc1C(=O)NCc1ccc(F)cc1
NS(=O)(=O)c1cc2c(cc1Cl)NC(C(Cl)Cl)NS2(=O)=O (centres undefined)
O=C1[C@@H]2C(Cc3ccc(O)cc3)NC3(C(=O)Nc4ccc(F)cc43)[C@@H]2C(=O)N1c1ccc(F)cc1 (some centres undefined)
CCCOC(=O)C1=C(C)NC2=C(C(=O)C(C(=O)OC)C(C)C2)C1c1ccc(N(C)C)cc1 (centres undefined)
Cc1ccc(C)n1C(Cc1ccccc1)C(=O)O (centres undefined)
Cc1ccc(CNC(=O)C2CC(=O)N(C3CCCCCCC3)C2)cc1 (centres undefined)
CCOc1c(OC)cc(C2C(C#N)=C(N)Oc3n[nH]c(-c4ccncc4)c32)cc1OC (centres undefined)
C[N+]1(CCNC(=O)/C=N/O)CCCCC1
C=CCn1c(SCc2nnc(-c3ccccc3)o2)nnc1C(O)c1ccccc1 (centres undefined)
CC(C)(C)c1cc(C(=O)NCc2cccnc2)ccn1
CCOc1ccc(Cn2c(SCCCCC#N)nc3c2c(=O)n(C)c(=O)n3C)cc1OCC
CCOCCc1c(O)nc(SCC(=O)NCc2ccco2)[nH]c1=O
COc1cc(OC)c(C(=O)NC2CC(C)(C)NC(C)(C)C2)cc1OC
Cc1cccc2nc(CNc3ccc(F)cc3)cn12
CCNc1ncc2nc(CCc3ccccc3)c(=O)n(-c3ccc(OC)cc3)c2n1
NCCNCC1CCNCC1
O=C(CSc1nc2ccccc2o1)N1CCN(c2ccccc2)CC1
CCCCc1cc(=O)oc2cc(C)cc(OCc3nn[nH]n3)c12
O=C(NCCCN1CCN(c2ccccc2F)CC1)C1CCC(=O)N1C1CCCCC1 (centres undefined)
COCCn1c(=O)[nH]c2cc(C(=O)NCc3cccnc3)ccc2c1=O
COc1ccc(-n2c(=O)c(-c3cn(C)c4ccccc34)nc3cnc(OC)nc32)cc1
Cc1cccc(C)c1NC(=O)CCCSc1nnc(-c2ccco2)n1-c1ccccc1
CCC(=O)N(Cc1cc2cc(OC)ccc2[nH]c1=O)c1ccccc1C
